KKLEB tox: counter-screen for CF NF-kB inhibitors: cytotoxicity; KKLEB CF airway cells viability, ATPlite luminescence, overnight; hits give low values; cells stimulated with P. aeruginosa culture filtrate; activity change (cytotoxicity), % at 5 µM; actives 0.36% (n = 360,000); AID 602141;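 active means corrected activity change at or below -50% at 5 µM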
MITF TRPM1 inh: reduces MITF-dependent TRPM1 promoter luciferase signal | SK-MEL-5 TRPM1 promoter luciferase, 24 h | inhibition, % at 12.5 µM | actives 0.83% (n = 330,000);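 active means mean inhibition across replicates of 60% or more, whatever share of single replicates reaches that level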
HIF-2a inh: blocks HIF-2a reporter activity. 786-0 RCC cells HIF-2a reporter, luciferase luminescence, overnight. inhibition, % at 18.8 µM. actives 0.72% (n = 360,000);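 active means inhibition of the luminescence signal of 40% or more relative to plate controls, in a single-dose primary screen at 18.75 µM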
CF NFkB inh: blocks PAF-induced NF-kB reporter in cystic fibrosis cells; AID 588850; KKLEB NF-kB-GFP reporter, GFP fluorescence overnight; actives 0.86% (n = 360,000); inhibition, % at 5 µM;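 active means at least 50% inhibition at 5 µM, scaled per plate between neutral and stimulator controls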;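 further: PAF is a Pseudomonas aeruginosa culture filtrate used as stimulus; plate controls were PAF-stimulated DMSO wells for no effect and unstimulated DMSO wells for full effect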
Shn3 3UTR inh: inhibitors of Schnurri-3 3'UTR reporter in osteoblasts. Clone20 osteoblast Shn3 3'UTR firefly luciferase, 24 h. inhibition, % at 12.5 µM. actives 0.52% (n = 360,000). AID 588674;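 active means mean inhibition of at least 75% with every replicate also reaching 75%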;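 further: 0% = median of neutral control wells and 100% = pilot-screen positive control compound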
Peg3 prom inh: reduces Peg3 promoter-driven luciferase expression in HeLa. HeLa PEG-Prom luciferase reporter, luminescence, overnight. AID 588405. inhibition, % at 20 µM. actives 1.7% (n = 360,000);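 active means inhibition of at least 50% at 20 µM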
Numbers without * were called inactive; u = inconclusive; x = not tested or not shown. Only some compounds are listed: those with a hit (about 2.7% of all), similar ones and a draw of the others.

SMILES | KKLEB tox | MITF TRPM1 inh | HIF-2a inh | CF NFkB inh | Shn3 3UTR inh | Peg3 prom inh
O=C(C=Cc1ccccc1)NCCNC(=O)C=Cc1ccccc1 | 21 | 11 | -20 | -13 | -15 | -6
COc1ccc(N(C(=O)Cn2nnc(-c3ccc(Cl)cc3)n2)C(C(=O)NCC2CCCO2)c2ccc(C)cc2)cc1 (stereo unspecified) | -20 | 40 | 19 | 11 | 10 | 23
CCn1c(SCC(=O)Nc2nc(-c3ccc(C)cc3)cs2)nnc1-c1ccccc1 | 2 | 5 | -39 | -10 | -14 | -12
Cc1oc(-c2ccc(Cl)cc2)nc1CN1CCC(C(=O)NCCCN2CCCC(C)C2)CC1 (stereo unspecified) | -13 | 96* | -6 | 5 | -16 | 43
CC(=O)OCC(=O)[C@@]1(O)CC[C@H]2[C@@H]3CCC4=CC(=O)C=C[C@]4(C)[C@@]3(Cl)[C@@H](Cl)C[C@@]21C | 26 | -4 | 25 | 65* | 5 | -2
Cc1ccc(C(=O)c2oc3ccc(Cl)cc3c2NC(=O)CN2CCN(C)CC2)cc1 | -12 | 10 | -50 | 13 | -19 | 107*
CCN(CC)C(=O)C1=C(C)N(Cc2ccc(C(C)(C)C)cc2)C(=O)C(CC(=O)NCc2ccco2)C1 (stereo unspecified) | 7 | x | -1 | -7 | -4 | 5
COc1ccc([C@H]2CN(c3ccc(OC)cc3)C(=O)[C@@H]2CC(=O)Nc2ccccc2)cc1 | -8 | x | -97 | -8 | -32 | -35
O=C(Cn1ccc(=O)[nH]c1=O)c1ccc([N+](=O)[O-])o1 | -7 | x | 3 | -26 | -1 | -11
COc1ccc(-n2sc3ccccc3c2=O)cc1 | -11 | x | -65 | 63* | 23 | -138
O=C1C(C2=NC(c3ccccn3)C3C(=O)N(c4ccc(Cl)cc4Cl)C(=O)C23)=C(O)c2ccccc21 (stereo unspecified) | -39 | 90* | 16 | 53* | 13 | 51*
CNC(CC(=O)c1ccc([N+](=O)[O-])cc1)C(Cl)(Cl)Cl (stereo unspecified) | -8 | 90* | 93* | 47 | 38 | 101*
CCCc1cc(=O)oc2c3c(cc(OCC(=O)NCCN4CCOCC4)c12)OC(C)(C)CC3 | -9 | 7 | 25 | 10 | -9 | -6
CNC(=O)c1nnsc1S(=O)c1ccc(Cl)cc1 (stereo unspecified) | -6 | u | -18 | 91* | 97* | 103*
CC(=O)Nc1ccc(NC(=O)CSc2ncc(C(=O)Nc3ccc(Cl)cc3)c(=O)n2C)cc1 | -12 | 2 | -60 | 21 | -4 | -74
CC(=NNC(=S)N1CCC1)c1ccccn1 | -14 | 69* | 2 | 36 | 92* | 50
COC(=O)c1ccc(-n2c(C)cc(C(=O)COC(=O)C3=COCCO3)c2C)cc1 | -8 | 2 | -1 | 7 | 2 | 0
CCCn1c(NC(=O)c2cccc(S(=O)(=O)N3CCCC3)c2)nc2ccccc21 | -13 | 53 | 34 | 74* | 71 | 97*
O=C(CCN1CCOCC1)c1ccc2c(c1)OCCO2 | 3 | 2 | 6 | -14 | 3 | -10
COc1cc(C(=O)NC2CCCc3c2cnn3-c2ccccc2F)cc(OC)c1OC (stereo unspecified) | -1 | 27 | 11 | -10 | 89* | 13
CC/C(=C(\c1ccccc1)c1ccc(OCCN(C)C)cc1)c1ccccc1 | -24 | 27 | -6 | 26 | 25 | 71*
O=C1/C(=C/c2ccccc2)SC(=S)N1C1CCS(=O)(=O)C1 (stereo unspecified) | 8 | 11 | 3 | 9 | -13 | 1
CC(C)(C)OC(=O)Nc1ccccc1-n1nnnc1C(C(=O)c1ccccc1)N1CCN(c2ccccn2)CC1 (stereo unspecified) | x | x | -22 | x | x | x
Oc1ccc(N=Nc2n[nH]c(-c3ccccc3)n2)cc1 | 12 | -47 | -174 | 1 | -85 | -131
c1ccc(COc2ncnc3c2ncn3CCCNCC(c2ccccc2)c2ccccc2)cc1 | -17 | x | 14 | 21 | 30 | 100*
SMILES | KKLEB tox | MITF TRPM1 inh | HIF-2a inh | CF NFkB inh | Shn3 3UTR inh | Peg3 prom inh
COC(=O)c1cnc(Nc2nc(C(N)Cc3ccccc3)cs2)nc1C(F)(F)F (stereo unspecified) | -14 | x | -15 | -4 | -12 | 52*
O=C(O)CCC(=O)Nc1ccc(C(=O)OC2CCCCC2)cc1 | 13 | 7 | 52* | 3 | 4 | 9
COc1ccc(C(CCNCc2ccc(F)cc2)c2ccc(F)cc2)cc1 (stereo unspecified) | -19 | 31 | -4 | 17 | 42 | 80*
Cc1cc2nc(NCCCO)n(CC(=O)c3cc(C(C)(C)C)c(O)c(C(C)(C)C)c3)c2cc1C | -44 | -7 | -8 | 41 | 25 | 94*
Cc1ccc(C(O)c2ncc(-c3cccc4ccccc34)[nH]2)c(C)c1 (stereo unspecified) | -10 | x | 4 | -4 | -17 | 7
COc1ccc(S(=O)(=O)Nc2ccccc2C(=O)Nc2nc(-c3ccc(F)cc3)cs2)cc1OC | -41 | 0 | -16 | 52* | -1 | 32
CN(C)CCCN(C(=O)CCc1ccccc1)c1nc2ccc(Cl)cc2s1 | -40 | 6 | -20 | 34 | -26 | 108*
OCCNc1ncnc2c1ncn2[C@H]1CN(Cc2ccc3c(c2)OCO3)C[C@@H](CO)O1 | -1 | x | 6 | 24 | -4 | -3
O=C1C=C(C2CCCCC2)C(=O)c2ccccc21 | 18 | 44 | 1 | 71* | -40 | 12
COCCCNC(=O)C[C@@H]1C[C@@]2(C(=O)OC)CC(C)(C)CC=C2N(Cc2ccccc2)C1=O | x | x | 1 | x | x | x
O=C(CSc1nc2ccccc2c(=O)n1-c1ccccc1)N1CCc2ccccc2C1 | -7 | 13 | 28 | 4 | 83 | 13
Cc1cc(=O)oc2c3c(cc(OCC(=O)NCc4ccccc4)c12)OC(C)(C)CC3 | 0 | 0 | 3 | -26 | 19 | 17
Cc1nn(Cc2noc(C(=O)NC3CCC(C)CC3)n2)c(C)c1Br (stereo unspecified) | 4 | 0 | 7 | -1 | 90* | 4
O=C(C[C@@H]1C[C@H]2c3cc(NC(=O)c4cccnc4)ccc3O[C@H]2[C@H](CO)O1)NCc1ccc(Oc2ccccc2)cc1 | 5 | x | 23 | -10 | 23 | 23
COC(=O)c1sccc1-n1cc2c(c1-c1ccccc1)c(=O)n(C)c(=O)n2C | -11 | x | 15 | -14 | 6 | 7
CCOc1cc(C(=O)O/N=C(\N)c2ccccn2)cc(OCC)c1OCC | 1 | 1 | -56 | -3 | -17 | 84*
COc1ccccc1NC(=O)Nc1nnc([C@H]2C[C@H](O)[C@@H](CO)O2)s1 | 2 | x | 17 | -17 | 2 | 9
FC(F)(F)c1cc(CCN2CCNC[C@@H]2CC2CCCCC2)cc(C(F)(F)F)c1 | -22 | 64* | 5 | 20 | 3 | 96*
Cc1cn([C@H]2C[C@H](O)[C@@H](CNS(=O)(=O)N3CCCC3)O2)c(=O)[nH]c1=O | -4 | x | -4 | -3 | -22 | -30
Nc1[nH]c(C(=O)c2ccccc2)c(-c2ccccc2C(F)(F)F)c1C(=O)NCc1ccc(F)cc1 | x | x | -2 | x | x | x
O=C(NC(CSCc1ccccc1)C(=O)N/N=C/c1ccc(O)cc1O)c1ccc([N+](=O)[O-])cc1 (stereo unspecified) | 13 | 70* | 13 | 10 | 91* | 51*
COc1ccc2c(Cl)cc(NC(=O)Nc3c(C)cccc3C)nc2c1 | -6 | x | 14 | 12 | -18 | 21

Compound activity as filed in PubChem BioAssay.
